High-throughput results: PubChem BioAssay, National Center for Advancing Translational Sciences (NCATS)
Sampled rows, rich in hits. Any-hit rate of the full collection: about 10%.
PLK1 PBD inh: blocks phosphopeptide binding to human PLK1 polo-box domain | P53350 | Plk1 PBD binding of FITC phosphopeptide, fluorescence polarization | Potency, µM, hits mostly inhibitors | hit rate 2.8% among 360,000 | AID 720504; also: series mostly up to about 57 µM; nearly all actives have a fitted effect of over 65% in size
CCT chaperon mod: changes cytosolic chaperonin activity; purified chaperonin ATPase assay, HTRF ADP detection, 30 min; hit rate 0.3% among 360,000; AID 651819; activity change, % (no concentration beside the values), hits read low; in the data active = activity change below about -30%
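First, chaperonin was dispensed at 40 nM or 20 nM final depending on batch activity. Next, compounds were pinned at 76 uM and ATP added at 10 uM. After 30 min at 37 °C, ADP detection reagents ran 30 min at ambient temperature.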
G9a inh: inhibitors of human histone lysine methyltransferase G9a. hit rate 8.8% among 350,000. Potency, µM (titrated, usually from 102 µM), most hits filed as inhibitors. G9a H3K9 monomethylation, AlphaScreen, 2 h; also: nearly all actives have a fitted effect of over 75% in size
Target sequence (Q96KQ7 913-1193 limits assumed): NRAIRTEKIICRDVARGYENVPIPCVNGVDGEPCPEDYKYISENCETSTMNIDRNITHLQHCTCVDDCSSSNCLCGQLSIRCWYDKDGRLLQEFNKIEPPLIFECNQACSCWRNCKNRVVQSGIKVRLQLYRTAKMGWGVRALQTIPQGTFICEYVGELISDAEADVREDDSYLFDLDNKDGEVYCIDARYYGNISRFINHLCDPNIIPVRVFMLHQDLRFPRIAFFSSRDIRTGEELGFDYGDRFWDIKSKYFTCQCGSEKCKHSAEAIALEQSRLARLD
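AlphaScreen detection with an anti-monomethyl H3K9 antibody quantified product after a 2 h room-temperature reaction containing 500 nM biotinylated H3K9 peptide, 20 µM SAM and 20 nM enzyme, which had been preincubated 15 min with compound.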
Sfp PPTase inh: inhibitors of Bacillus subtilis Sfp phosphopantetheinyl transferase | Q9F4F7 | Biochemical Sfp PPTase activity, qHTS | Potency, µM, hits mostly inhibitors | hit rate 3.5% among 310,000;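 also: the enzyme is Sfp with the accession as filed and its product quenches rhodamine fluorescence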
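Buffer: 50 mM Hepes-Na pH 7.6, 10 mM MgCl2, 0.01% Nonidet P-40, 0.01% BSA. Enzyme 15 nM, pre-exposed to compound 15 min; substrates then added and fluorescence change tracked over 30 min.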
Mm-Cpn inhibitor: blocks the Methanococcus maripaludis chaperonin Mm-Cpn; purified Mm-Cpn ATPase, ADP Transcreener TR-FRET; hit rate 0.031% among 330,000; AID 504842; Potency, µM (top dose mostly 76.9 µM), most hits filed as inhibitors; also: nearly all actives have a fitted effect of over 80% in size
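Quantitative HTS used 25 nM Mm-CPN and 10 uM ATP in magnesium/KCl Tris buffer, pH 7.4, with 1 mM DTT. Hydrolysis ran 30 min at 37°C; ADP was read by HTRF.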
VDR inhibitor: inhibitors of human vitamin D receptor; Potency, µM, hits mostly inhibitors; AID 504847; P11473; hit rate 0.93% among 400,000; VDR-SRC2-3 peptide fluorescence polarization, 2 h
Target sequence (P11473 whole entry, looked up): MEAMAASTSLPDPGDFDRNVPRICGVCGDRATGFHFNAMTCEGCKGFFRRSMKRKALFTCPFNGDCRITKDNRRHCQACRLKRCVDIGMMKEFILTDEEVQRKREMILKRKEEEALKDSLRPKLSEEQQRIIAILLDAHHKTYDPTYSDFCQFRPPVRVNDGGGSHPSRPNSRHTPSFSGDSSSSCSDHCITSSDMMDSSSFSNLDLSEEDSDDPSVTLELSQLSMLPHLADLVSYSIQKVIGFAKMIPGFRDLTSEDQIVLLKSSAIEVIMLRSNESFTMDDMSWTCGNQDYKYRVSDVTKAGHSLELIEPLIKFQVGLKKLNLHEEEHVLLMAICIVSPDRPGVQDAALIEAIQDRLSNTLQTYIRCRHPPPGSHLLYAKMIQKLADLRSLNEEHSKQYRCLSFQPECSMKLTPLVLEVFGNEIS
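Reagent solutions, kept cold and dark, are dispensed first; compounds are then pinned in at 23 nl, plates briefly spun, and incubated 2 h at ambient temperature. Inhibition of VDR–SRC2-3 peptide binding is read by fluorescence polarization.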
Hits are given with their value; ! = not confirmed by another sample; [ ] = another dose, or the depositor's remark. Unless noted, calls follow the shape of the dose curve; as a rule, active = well fitted curve in the direction sought with a large enough effect; inconclusive = small, poorly fitted or top-dose-only effect, or another doubt; inactive = no such curve, though single readings can be large; an effect the other way counts as inactive or inconclusive.

Screening Cc1cccc2c(N=O)c(O)[nH]c12 returned PLK1 PBD inh 3.8µM, CCT chaperon mod inactive, G9a inh inactive[12.7 µM], Sfp PPTase inh inactive, Mm-Cpn inhibitor inactive and VDR inhibitor inconclusive.
For Cn1cccc1Cc1nnc(SCC(=O)NC2CCCC2)n1-c1ccc(F)cc1 the results were PLK1 PBD inh inactive, CCT chaperon mod inactive, G9a inh 70.8µM, Sfp PPTase inh inactive, Mm-Cpn inhibitor inactive and VDR inhibitor inactive.
Screening CC(=O)Nc1ccc2nc(NC(=O)COc3ccccc3Cl)sc2c1 returned PLK1 PBD inh inactive, CCT chaperon mod inactive, G9a inh inactive, Sfp PPTase inh inactive, Mm-Cpn inhibitor inactive and VDR inhibitor inactive.
Screening CC(C)CC(=O)Nc1cccc(-c2nc3ccccc3[nH]2)c1 returned PLK1 PBD inh 26.7µM, CCT chaperon mod inactive, G9a inh inactive, Sfp PPTase inh inactive, Mm-Cpn inhibitor inactive and VDR inhibitor inconclusive.
`CN(C)c1ccc(-c2cncnc2N(C)Cc2ccco2)cc1` gave G9a inh inactive[0.501 µM], Sfp PPTase inh inactive and VDR inhibitor inconclusive.
For Cc1ccc(-n2nc(C(=O)N3CCN(c4ccccc4F)CC3)c3c4ccccc4n(C)c3c2=O)cc1 the results were G9a inh inactive and VDR inhibitor inactive.
Screening Cc1ccc(NC(=O)c2ccc(-c3nn(C)c(=O)c4ccccc34)cc2)cc1 returned PLK1 PBD inh inactive, CCT chaperon mod inactive, G9a inh inactive, Sfp PPTase inh 79µM, Mm-Cpn inhibitor inactive and VDR inhibitor inactive.
`Cc1c(C(=O)N2CCCCCC2)c(S(=O)(=O)N(Cc2ccccc2)C(C)(C)C)c(C)n1C` gave G9a inh inactive and VDR inhibitor inactive.
For O=C1c2c(O)cc(O)cc2O[C@@]12c1c(cc(O)c3c1O[C@H](c1ccc(O)cc1)[C@@H](O)C3)O[C@@H]2c1ccc(O)cc1 the results were PLK1 PBD inh inactive, CCT chaperon mod inactive, G9a inh 50.1µM, Sfp PPTase inh inactive, Mm-Cpn inhibitor inactive and VDR inhibitor inactive.
Screening Cc1ccc(CSc2nc3cccnc3n2Cc2ccc(C(=O)NC3CCCCC3)cc2)cc1 returned G9a inh inactive and VDR inhibitor inactive.
Screening Cc1ccc(CNc2ncnc3onc(-c4ccc(F)cc4)c23)cc1 returned G9a inh inactive and VDR inhibitor inactive.
Screening O=C(CCCCn1c(=O)c2ccccc2n(CC(=O)Nc2cccc(F)c2)c1=O)NCCc1ccccc1 returned G9a inh inactive and VDR inhibitor inactive.
O=C(/C=C/c1cccc([N+](=O)[O-])c1)Nc1cc(C(=O)O)cc(C(=O)O)c1 was read as PLK1 PBD inh 11µM, CCT chaperon mod inactive, G9a inh inconclusive, Sfp PPTase inh inactive, Mm-Cpn inhibitor inactive and VDR inhibitor 35µM.
For NC(=O)c1ccc(-n2nnnc2SCC(=O)c2ccc(O)c(O)c2)cc1 the results were PLK1 PBD inh inactive, CCT chaperon mod inactive, G9a inh 11µM, Sfp PPTase inh inconclusive, Mm-Cpn inhibitor inactive and VDR inhibitor inactive.
COC(=O)CC/C(O)=C1\C(=O)CC(C)(C)CC1=NCCc1nc2ccccc2[nH]1 was read as PLK1 PBD inh 21µM, CCT chaperon mod inactive, G9a inh inactive, Sfp PPTase inh inactive, Mm-Cpn inhibitor inactive and VDR inhibitor inactive.
For COCCn1c(=NC(=O)CSCC(=O)Nc2cc(C)on2)sc2cc(C(=O)OC)ccc21 the results were PLK1 PBD inh 26.7µM, CCT chaperon mod inactive, G9a inh inactive, Sfp PPTase inh inactive, Mm-Cpn inhibitor inactive and VDR inhibitor inactive.
`Cc1cccc(NC(=O)CN(C)S(=O)(=O)c2ccc3c(c2)CCC(=O)N3)c1C` gave G9a inh inactive and VDR inhibitor inactive.
Screening CNC(=O)OCc1cccc(COC(=O)NC)n1 returned PLK1 PBD inh inactive, CCT chaperon mod inactive, G9a inh 44.7µM!, Sfp PPTase inh inactive, Mm-Cpn inhibitor inactive and VDR inhibitor inactive.
`CCN(CC)CCn1c(NCc2cccc(OC)c2)nc2ccccc21` gave PLK1 PBD inh inactive, CCT chaperon mod inactive, G9a inh 50.1µM, Sfp PPTase inh inactive, Mm-Cpn inhibitor inactive and VDR inhibitor inactive.
Cc1cc(O)c(Sc2ncn[nH]2)cc1NS(=O)(=O)c1ccc(Cl)cc1 was read as PLK1 PBD inh inactive, CCT chaperon mod inactive, G9a inh inactive[12.7 µM], Mm-Cpn inhibitor inactive and VDR inhibitor inactive.
Screening O=C(c1ccc2c(Cl)c3c(nc2c1)CCCC3)N1CCN(c2cccc(C(F)(F)F)c2)CC1 returned G9a inh inconclusive and VDR inhibitor inactive.
For CCn1c(C)cc(/C=C2\NC(=O)N(Cc3ccc(Cl)cc3)C2=O)c1C the results were PLK1 PBD inh inactive, CCT chaperon mod inactive, G9a inh inactive, Sfp PPTase inh inactive, Mm-Cpn inhibitor inactive and VDR inhibitor inactive.
Cc1ccc2nc(CN3CCN(S(=O)(=O)c4ccc(F)cc4)CC3)oc2c1 was read as G9a inh inactive and VDR inhibitor inactive.
For O=C(CSc1nnc(-c2ccccc2)n1-c1ccc(Cl)cc1)NC1CCS(=O)(=O)C1 (stereo unspecified) the results were PLK1 PBD inh inactive, CCT chaperon mod inactive, G9a inh inactive, Sfp PPTase inh inactive, Mm-Cpn inhibitor inactive and VDR inhibitor inactive.
Cc1cccc(NC(=S)NCC23C=CC(O2)C2C(=O)N(c4ccc(Cl)cc4)C(=O)C23)c1 (stereo unspecified) was read as PLK1 PBD inh inactive, CCT chaperon mod inactive, G9a inh 1.12µM, Sfp PPTase inh 35.5µM, Mm-Cpn inhibitor inactive and VDR inhibitor inconclusive.
`c1ccc(CCNCCOc2ccccc2)cc1` gave PLK1 PBD inh inactive, CCT chaperon mod inactive, G9a inh 10µM, Sfp PPTase inh inactive, Mm-Cpn inhibitor inactive and VDR inhibitor inactive.
Screening CC1CCc2ccccc2N1CC(=O)Nc1cccc(S(=O)(=O)N2CCCC2)c1 (stereo unspecified) returned PLK1 PBD inh inactive, CCT chaperon mod inactive, G9a inh 20µM, Mm-Cpn inhibitor inactive and VDR inhibitor inactive.
`COC(=O)COc1ccc(NC(=O)C(c2ccccc2)c2ccccc2)cc1` gave PLK1 PBD inh inactive, CCT chaperon mod inactive, G9a inh inactive, Sfp PPTase inh inactive, Mm-Cpn inhibitor inactive and VDR inhibitor inactive.
S=c1[nH]c2ccccc2n1Cc1ccccc1 was read as PLK1 PBD inh 8.4µM, CCT chaperon mod inactive, Sfp PPTase inh 14µM, Mm-Cpn inhibitor inactive and VDR inhibitor inconclusive.
CCCNC(=O)c1[nH]c(C)c(C(C)=O)c1C was read as PLK1 PBD inh inactive, CCT chaperon mod inactive, G9a inh inactive, Sfp PPTase inh inactive, Mm-Cpn inhibitor inactive and VDR inhibitor inactive.
Screening Nc1nc2c(nc(Br)n2C2CC(O)C(CO)O2)c(=O)[nH]1 (stereo unspecified) returned Sfp PPTase inh inactive and VDR inhibitor inactive.
For COc1ccc(Nc2c3c(nc4nncn24)CCC3)cc1Cl the results were G9a inh inactive and VDR inhibitor inactive.
For Cn1ccnc1Sc1ccccc1[N+](=O)[O-] the results were PLK1 PBD inh inconclusive, CCT chaperon mod inactive, G9a inh inconclusive, Sfp PPTase inh inactive, Mm-Cpn inhibitor inactive and VDR inhibitor inactive.
